# Measured values taken from the supplement of paper PMC6555819.
# Test system: VDR:RXRa (NR concentration 270 nM, RXRa partner concentration 90 nM)
# Assay: PBM binding z-score (relative to random genomic background probes); higher = stronger binding; sequences stand for … in GC…GCGATTGACAGCGTAGAATGAAGG
# Protocol: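 Protein-binding microarray (Agilent 4x180K custom design, double-stranded 60-nt probes: 5' GC cap, 34-nt variable region, 24-nt constant primer region; full probe sequence given). Purified or IVT nuclear receptor:RXRα heterodimers (3:1 NR:RXRα, mostly 270:90 nM) or homodimers were incubated for 1 h in PBS with 2% milk and no ligand, then detected with Alexa488 antibodies. Fluorescence from o1-orientation probes (~5 replicates averaged) was converted to z-scores against 500 random hg19 background probes. Variable regions are seed direct-repeat (DR0–DR5) sites, all their single-nucleotide variants and half-site ablations.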
row,Sequence,PBM binding z-score
1,CCTTACGGGTCACTCCAGGATATAGCATCGGAGT,2.88
2,CCTTGCAGGCCAATCTGGGTCACTCAAGGCTTGA,0.663
3,AGAACGAGGGCAATGAGTTGATTGCACGGGTGGC,5.07
4,CGTCCAAGGTCAGAAAGGTCAGTGAATGCCGAGT,6.33
5,ATCGAAAGGTCGACGAGGCGAGTATACACCGTTT,3.79
6,TTACCAAGGTGAAGGTCGTTGAACCCTCTGTAGA,3.04
7,TCTCGGAGGACACGAAGTTCAGAGCTTTCCAGAG,2.63
8,CGTCCAACGTCAAAGGTCAGTGAAGAGATGACGG,2.8
9,CCGACTGGGGCAAGGGTACCATAACGCACAGCCA,-0.346
10,AGAATGAGTTTATACGTAGATCAGGGAAGAAAGT,1.71
11,TTAGCAAGGTGAAGGTCGTTGATCCCTCTGTAGA,0.964
12,TCGAGTAGGTTAAGGGCATTCAGAATGGCGTCGA,0.959
13,CGAACTAGGTCATTGACAGGACAGAGAATAGTAA,2.18
14,GGAACGAGGGCAAAGTTGATAGCTTCTGTCGACG,1.09
15,CCTAGTTGGTCTGGAGGTCACACACCGGATATGA,4.03
16,GCTCGGAGGACAAGGTCAGAGGTTTGTCCGTAGA,1.81
17,ATCTCTAGGTAAGACTCAGTTTAGTGAAGAACGC,0.468
18,ATCTCTAGGTAAGACTCAGTGCAGTGAAGAACGC,-0.0962
19,GGAACGAGGGCAAAGTTGATAGCCTCTGTCGACG,0.981
20,TGACAAAGTTCAAAGGTAACGTAAGTATCCACAC,5.25

row,Sequence,PBM binding z-score
1,CGTCCAAGGTCAAGGTCGGTGAAAGAGACTCGAA,4.2
2,CCTCGGAGGACAACAGGAGGTCACAGCTGCCAGA,3.53
3,TAGCCTAGTTCATTGGGCCAGTATAGTACGCATC,1.17
4,TCTGCTCGGTCAGTTGGTCAGCTAACGAGCTGCC,-0.549
5,CCTCGGAGGACAACAGGAGGTCAGGGCTGCCAGA,1.62
6,CCGACTGGGGCATAAGGTTACCGTAAGCCAGCCC,0.108
7,AGAATGAGGTTATTAAGAACAGGGAATTGCGGTC,1.83
8,CCTAGCAGGCCTGGGTCACTCAAGCATTTCGCTT,0.546
9,CCTGTTAGGTCAATGGTCAGCTAAAGCAGCTCGC,1.54
10,ACAGATAGGTGAGTGAAGGTAACTCAGCTGGACG,-0.335
11,TCTTGTAGACCAAAGGTTAAGAAAGCCGAAGCCT,0.807
12,GGAACGAGCGCAAGTTGATAGCAGAGTTTGATGG,-0.693
13,CCTATTAGTTGACCATAAGGGCAACCGAAGCTCG,1.22
14,CCTATTAGTTGACCATAAGGACAACCGAAGCTCG,1.07
15,TCTAGCAGGCCAGACGGTCACTCAAGAGGTACGG,-0.346
16,AATACAGGGGCATCGTAGGCCAGAGTACGCACAG,0.784
17,CAAGACAGGTGAGAAGGTAACTCAGCCTCGATTA,-0.155
18,AACACAGGGTCATCGTAGGCCAGAGTACGCACAG,5.15
19,TCTATTAGTTGATTAGGGCACCCGAAACAGCGGA,0.698
20,CGTCCAAGGTCAATGCTAGTTCAGTGAAAGCATT,4.84
